Bioassay records deposited in PubChem by National Center for Advancing Translational Sciences (NCATS).
The list is not random: actives were taken first. Their share in the collection is about 7.5%.
Rab9 promoter act: activators of Rab9 promoter; Potency, µM (series often up to 9.22 µM), for the others: at the highest dose activation, negative = inhibition, most hits filed as activators; 2.8% of 320,000 active; Huh7 Rab9 promoter-luciferase reporter, luminescence, 24 h; further: % of control where 0% means no effect; nearly all actives have a fitted effect of over 60% in size
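Promoter activation is measured as luciferase luminescence in Huh7 cells stably transfected with a Rab9 promoter–luciferase construct, following 24 h compound exposure at 37 °C and 10 min reagent incubation at ambient temperature.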
SMN2 splice enh: enhancers of SMN2 splice variant expression. HEK293 SMN2-luciferase splicing reporter, luminescence, 30-36 h. Potency, µM (highest dose often 46.1 µM), inactives show at the top dose activity change, positive = activation, actives largely listed as activators. 2.8% of 210,000 active; further: % of control where 0% means no effect; nearly all actives have a fitted effect of over 55% in size
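qHTS luciferase splicing reporter: luminescence rises when SMN2 exon 7 is included in transfected HEK293 cells. Compound exposure lasted 30-36 h at 37C, with 4.5 mM final sodium butyrate as control, followed by a ONE-Glo read.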
FLuc counter: inhibits or activates purified firefly luciferase, miR-21 counter-screen. purified FLuc, Km substrates, luminescence inhibition. 6.9% of 360,000 active. Potency, µM (top dose mostly 57.5 µM), without a hit: top-dose activity change, negative = inhibition, most hits filed as inhibitors;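 further: plate controls were vehicle for no effect and reference inhibitor for full effect; nearly all actives have a fitted effect of over 55% in size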
Target sequence (P08659 whole entry, looked up): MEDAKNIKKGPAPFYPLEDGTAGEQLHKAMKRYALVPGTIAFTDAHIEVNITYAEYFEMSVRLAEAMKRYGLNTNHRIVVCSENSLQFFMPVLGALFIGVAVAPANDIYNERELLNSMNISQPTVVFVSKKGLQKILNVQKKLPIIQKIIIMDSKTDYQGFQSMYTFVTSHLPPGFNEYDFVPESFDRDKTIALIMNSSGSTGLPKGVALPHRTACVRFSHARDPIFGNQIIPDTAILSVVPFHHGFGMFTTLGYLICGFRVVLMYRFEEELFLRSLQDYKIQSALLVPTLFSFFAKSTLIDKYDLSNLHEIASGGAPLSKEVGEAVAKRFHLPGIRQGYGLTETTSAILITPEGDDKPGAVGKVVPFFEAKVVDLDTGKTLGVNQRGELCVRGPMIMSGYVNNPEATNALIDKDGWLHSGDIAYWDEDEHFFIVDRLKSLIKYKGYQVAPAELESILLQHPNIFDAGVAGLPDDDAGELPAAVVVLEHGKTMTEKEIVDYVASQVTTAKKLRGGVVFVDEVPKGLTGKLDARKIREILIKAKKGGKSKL
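Purified P. pyralis luciferase, 10 nM final, with Km-level 10 uM D-luciferin and 10 uM ATP in 50 mM Tris acetate pH 7.5, 10 mM Mg acetate, 0.01% Tween-20, 0.05% BSA; 6-point qHTS titration about 60 µM downward; luminescence read.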
NPC1 promoter act: NPC1 promoter activation. Huh7 NPC1 promoter luciferase reporter, 24 h. Potency, µM (top dose mostly 9.22 µM), for inactives: at the highest dose activation, usual class: activators. 2.4% of 320,000 active; further: % of control where 0% means no effect; nearly all actives have a fitted effect of over 60% in size
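Luminescence from an NPC1 promoter-driven luciferase reporter in stably transfected Huh7 cells was measured after 24 h compound treatment at 37 °C, followed by 10 min ambient incubation with luciferase detection reagent.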
ELG1 genotoxic: induces genotoxicity in HEK293T cells with luciferase-tagged ELG1. HEK293T ELG1-luciferase reporter, luminescence, 16 h. Potency, µM (doses to about 46 µM), for the others: at the highest dose activity change, positive = activation, usual class: activators. 1.3% of 330,000 active; further: % of control where 0% means no effect; nearly all actives have a fitted effect of over 60% in size
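Step 1: seed 2,000 HEK293T ELG1-luciferase cells per well. Step 2: add compound or DMSO, incubate 16 hr at 37 °C. Step 3: ONE-Glo, 30 min at room temperature, read luminescence.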
* hit, by the source's call; ? = inconclusive; . = no result given; [ ] = another dose, or the depositor's remark. The call rests on the fitted dose curve; in most records, active means well fitted curve in the direction sought with a large enough effect; inconclusive means small, poorly fitted or top-dose-only effect, or another doubt; inactive means no such curve, though single readings can be large; an effect the other way counts as inactive or inconclusive. Potency means the concentration at half of the fitted maximal effect.

SMILES	Rab9 promoter act	SMN2 splice enh	FLuc counter	NPC1 promoter act	ELG1 genotoxic
C=CCN1C(=O)S/C(=C\c2ccc(N3CCOCC3)cc2C)C1=O	3.55µM*	.	6.01µM*	?	?
O=C(O)Cc1sc(Nc2ccccc2)nc1-c1cccs1	27.1%	.	12µM*	?	?
CC(C)CCNC(=O)c1cc(-c2cccnc2)nc2ccc(S(=O)(=O)N3CCC(C)CC3)cc12	.	.	-2.4%	.	.
Cc1ccc(NC(=O)c2ccc(CSc3nccc(C)n3)cc2)cc1	8.6%	.	?	19.4%	-4.7%
O=C(/C=C/Nc1ccc(F)c(Cl)c1)c1ccccc1	3.55µM*	.	2.39µM*	?	18.3µM*
Cc1cc(-c2nnc3n2N=C(c2ccccc2)CS3)n[nH]1	5.8%	.	-0.1%	0.5%	?
COCCn1c(C)cc(C(=O)CSc2ccc(NC(C)=O)cc2)c1C	2µM*	-42.0%	?	?	?
Cc1ccc(-c2nc(-c3cccnc3)no2)c(C)c1	1.78µM*	15.8µM*	?	2µM*	5.17µM*
Oc1ccccc1C(Sc1nc2ccccc2s1)Sc1nc2ccccc2s1	.	11.9%[9.22 µM]	.	.	.
CCC(c1nnc(SCc2nc3ccccc3s2)n1Cc1ccccc1)N(C)C (configuration not stated)	13.2%	-13.6%	16.9µM*	0.4%	?
N=c1n(CC(=O)c2ccc(Br)s2)c2ccccc2n1Cc1ccccc1	-2.7%	.	0.0%	-0.6%	-7.2%
O=C(COCC(=O)N/N=C/c1ccccc1F)N/N=C/c1ccccc1F	12.7%	7.6%	?	-0.4%	1.3%
c1ccc(OCc2nc3ccccc3s2)cc1	2.82µM*	12.6µM*	3.38µM*	2.51µM*	?
CN(C)CCN1C(=O)CC[C@]2(C)C1=CC[C@@H]1[C@@H]2CC[C@]2(C)[C@H]1CC[C@]2(C)O	.	2.1%[9.22 µM]	.	.	.
Cc1cc(C)nc(N(C#N)CC(=O)c2ccccc2)n1	-1.3%	.	21.3µM*	1.2%	-2.5%
O=C(CCc1nc2ccccc2c(=O)[nH]1)NNC(=O)c1ccc(F)cc1	1.2%	.	4.3%	-2.0%	1.2%
O=C1C(c2c(O)[nH]c3ccccc23)=Nc2ccccc21	?	-15.7%	-28.9%	20.1%	.
COc1ccc(CCNC(=O)COC(=O)COc2ccc(C#N)cc2)cc1	2.0%	0.4%	-1.1%	0.1%	-0.1%
O=C(NCCc1c[nH]c2ccccc12)c1cc2sccc2n1Cc1ccccc1	-6.8%	-30.8%	-0.8%	1.7%	-11.6%
COc1cc(/C=C2/C(=O)N(c3cccc(Br)c3)N=C2C)cc(OC)c1O	-0.2%	.	16.9µM*	-3.3%	-2.8%
COCCCNc1nc2ccccc2nc1NS(=O)(=O)c1cc(Cl)ccc1Cl	-0.5%[1.84 µM]	.	3.0%	-3.6%	-4.4%
O=C(N/N=C/c1ccc(O)cc1)c1cc(C23CC4CC(CC(C4)C2)C3)[nH]n1	10.4%	.	13.5µM*	-2.1%	4.1%
COc1ccc(C2N=C(c3ccccc3)NO2)cc1OC (configuration not stated)	20.1%	.	10.7µM*	20.3%	?
CC1(C)NC(=O)N(CC(=O)Nc2nc(-c3ccc(F)cc3)cs2)C1=O	2.6%	20.3%	-7.7%	8.8%	-4.4%
Cc1ccc(NC(=O)Nc2ncnc3nc[nH]c23)cc1	2.82µM*	.	12µM*	3.55µM*	?
SMILES	Rab9 promoter act	SMN2 splice enh	FLuc counter	NPC1 promoter act	ELG1 genotoxic
O=C(N/N=C/c1ccc2c(c1)OCCO2)c1ccncc1	-2.0%	.	9.53µM*	-2.1%	7.4%
CN(C)c1ccc(/C=N/N2C(=O)c3ccccc3C2=O)cc1	10.3%	.	0.426µM*	-0.3%	6.6%
O=C(Nc1cccnc1)c1ccc(COc2ccccc2Cl)o1	-0.2%	-30.1%	?	-0.4%	0.7%
COc1cccc(C(=O)CSc2nnnn2C2CCCCC2)c1	16.0%	6.1%	-24.2%	8.5%	12.9%
Cc1ccc2nc(-c3ccc(NC(=O)COC(=O)c4ccc([N+](=O)[O-])o4)cc3)sc2c1	0.447µM*	0.708µM*	1.35µM*	0.398µM*	1.3µM*
O=C(N/N=C/c1ccc(Cl)cc1)c1ccc2c(c1)OCO2	25.8%	.	3.38µM*	7.8%	?
Cc1nn(CC2CC2)c(=O)n1-c1ccccc1F	4.4%	2.4%	-0.6%	-3.4%	11.0%
Clc1ccc2nc(CSc3nncn3-c3ccccc3)cn2c1	0.8%	-8.4%	5.3%	-1.8%	-0.5%
C=CCC(Nc1ccc(OC)cc1)(C(=O)OCC)c1ccccc1 (configuration not stated)	.	8.9%	.	.	.
CCN(CC(=O)Nc1ccc(OC)cc1)C(=O)c1ccc2ccccc2c1	.	.	.	.	-1.5%
COc1cc(C(=O)NC(=S)Nc2ccc3c(c2)OCO3)cc(OC)c1OC	-9.8%	.	?	1.1%	-1.6%
O=C(O)c1ccc(N/N=C/c2ccc(-c3ccccc3)cc2)cc1	0.316µM*	3.98µM*	0.477µM*	?	?
COc1ccc2nc(NC(=S)NC(=O)c3ccco3)sc2c1	1µM*	7.94µM*	0.675µM*	3.16µM*	?
Cc1ccc(CNC(=O)c2cc3c(=O)n4cccc(C)c4nc3s2)cc1	.	16.7%	-1.5%	.	.
CCNC(=O)c1ccc(CSc2nc3cccnc3n2Cc2ccc(OC)cc2)cc1	.	.	21.3µM*	.	.
CC(C)c1ccc(Cc2cn3cc(-c4cc5ccccc5oc4=O)nc3s2)cc1	.	-25.4%	-17.1%	.	.
CC(=O)Nc1ccc2nc(NC(=O)c3ccc([N+](=O)[O-])o3)sc2c1	15.8%	.	21.3µM*	12.1%	-12.8%
CC(=O)NCCNC(=O)c1ccc2c(=O)n(CCc3ccccc3)c(=O)[nH]c2c1	.	11.6%	?	.	.
CSc1nc2ccccc2s1	0.3%	-8.2%	-7.8%	-1.2%	1.8%
FC(F)Oc1ccc(NC(=S)NC2CCCCCCC2)cc1	28.0%	.	19µM*	22.6%	-12.3%
CCn1ccc2cc(S(=O)(=O)N3CCC(C(=O)NCc4ccc(OC(C)C)cc4)CC3)ccc21	.	.	-8.6%	.	.
Cc1cc(C)cc(SCc2noc(C(=O)NCc3ccccc3)c2C(=O)NCc2ccccc2)c1	-6.2%	.	1.3%	-7.3%	-3.0%
O=C(c1cc(-c2ccc(Br)cc2)on1)N1CCCC1	0.501µM*	.	1.51µM*	0.631µM*	2.06µM*
O=C(Cc1ccc(Br)cc1)Nc1nc2ccccc2[nH]1	2.8%	.	-13.8%	13.1%	6.8%
O=[N+]([O-])c1ccc(/C=N/N2CCCCC2)cc1	29.0%[1.84 µM]	.	9.53µM*	2.51µM*	?
Cc1ccc(NC(=S)N2CCCCCC2)cc1	?	.	8.49µM*	?	?
Cc1ccc(C2=Nc3ccccc3N(CC(=O)NCc3ccc(Cl)cc3)C(=O)C2)cc1C	.	.	-11.1%	.	.
